Data reported in PubChem BioAssay AID2289 (National Center for Advancing Translational Sciences (NCATS), 2010).
The campaign covered roughly 340,000 compounds. About 3,300 (0.97%) were called active. Another 9% or so got no clear call; they are omitted. The call rests on the fitted dose curve; in most records, active means well fitted inhibition curve with a large enough effect; inconclusive means small, poorly fitted or top-dose-only effect, or effect the other way; inactive means flat fitted curve, though single readings scatter. The list shows a part of the results.

test: qHTS Assay for Modulators of miRNAs and/or Inhibitors of miR-21; conditions: HeLa miR-21-FLuc reporter, luciferase luminescence, 48 h; actives lower the signal; further: nearly all actives have a fitted effect of over 55% in size
Summary of the method: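 HeLa cells stably expressing CMV-driven firefly luciferase with a downstream miR-21 binding sequence, endogenously expressing miR-21, were treated with titrations (up to about 40uM final) for 48 hours at 37 degree Celsius. Luciferase luminescence was read after lysis.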
Potency means the concentration at half of the fitted maximal effect.

| SMILES | Potency |
| --- | --- |
| O=C(NCCc1ccccc1)c1cc(-c2ccco2)on1 | 3.29 µM (active) |
| O=C(NC1CCCCCC1)c1cc2c(=O)n3ccccc3nc2s1 | 10.4 µM (active) |
| Cn1cccc1/C=C1\SC(=O)N(c2ccccc2)C1=O | 0.927 µM (active) |
| CC(=O)c1cnc2cc(-c3ccc(C)cc3)nn2c1C | 1.04 µM (active) |
| N/C(Cc1ccc([N+](=O)[O-])cc1)=N\OC(=O)c1ccccc1F | 16.5 µM (active) |
| COc1cc(Cl)c(C)cc1NC(=O)c1cccc(OC)c1OC | 5.21 µM (active) |
| CNc1ccccc(-c2ccc3cc4c(cc3n2)OCO4)c1=O | 2.61 µM (active) |
| Cc1sc(NC(=O)c2ccccc2)c(C#N)c1-c1ccccc1 | 0.826 µM (active) |
| Cc1cc(N2CCOCC2)nc(SCC(=O)c2ccccc2)n1 | 13.1 µM (active) |
| Cc1nn(Cc2ccccc2)c(Cl)c1C(=O)NCCc1ccccc1 | 2.33 µM (active) |
| COc1ccc(NC(=O)CCCn2c(=O)c3cccn3c3ccccc32)c(OC)c1 | 2.07 µM (active) |
| N/C(CS(=O)(=O)c1ccccn1)=N\OC(=O)c1ccccc1Cl | 4.65 µM (active) |
| Cc1cc(=O)oc2cc(NC(=O)c3ccccc3Cl)ccc12 | 3.69 µM (active) |
| COc1ccc(NC(=S)N2CCC(c3ccccc3)C2)cc1 (centres undefined) | 1.65 µM (active) |
| Nc1nc(Nc2cccc(Cl)c2)nc(NCc2ccco2)c1[N+](=O)[O-] | 13.1 µM (active) |
| CC(OC(=O)CNC(=O)c1ccccc1F)C(=O)Nc1nc(-c2ccccc2)cs1 (centres undefined) | 4.65 µM (active) |
| CCN(C(=O)c1cc2ccccc2oc1=O)c1ccccc1 | 6.56 µM (active) |
| C/C(=N\NC(=O)c1sccc1C)c1ccncc1 | 2.93 µM (active) |
| CCOC(=O)c1ccc(NC(=O)C(CC)Sc2nc3ncccc3o2)cc1 (centres undefined) | 4.65 µM (active) |
| CS(=O)c1ccccc1-c1nc(-c2ccc(Cl)cc2)no1 (centres undefined) | 6.56 µM (active) |
| COc1cc(SC)ccc1C(=O)NCCOc1ccc(F)cc1 | 7.36 µM (active) |
| Cc1ccc2nc(-c3ccc(NC(=S)NC(=O)C(C)C)cc3)sc2c1 | 0.927 µM (active) |
| CCOC(=O)c1oc2c(c1C)/C(=N/O)CCC2 | 11.7 µM (active) |

| SMILES | Potency |
| --- | --- |
| O=C(Nc1ccc(F)cc1)c1nsc(Cl)c1Cl | 1.65 µM (active) |
| Clc1c(-c2ccccc2)nc2ccccn12 | 5.21 µM (active) |
| CCOC(=O)c1cccc(COC(=O)c2cccc(-c3nnc(-c4ccccc4)o3)c2)c1 | 5.85 µM (active) |
| Cc1c2ccccc2nc2c(F)c(NC(C)C)c(F)c(F)c12 | 16.5 µM (active) |
| CCc1c(C)sc(NC(=O)c2ccco2)c1C#N | 11.7 µM (active) |
| COc1ccc(NC(=S)c2ccc(N(C)C)cc2)cc1 | 1.17 µM (active) |
| CC(C)c1ccc(CNc2nc(-c3ccco3)nn2C(=O)c2ccc([N+](=O)[O-])cc2)cc1 | 2.07 µM (active) |
| Nc1ccc(SCc2nc3cccc4c3n2CCC4)cc1 | 14.7 µM (active) |
| Cn1c(CNc2ccc(O)cc2)nc2ccccc21 | 16.5 µM (active) |
| COc1ccc(-c2nnc3c4ccccc4c(C)nn23)cc1 | 8.26 µM (active) |
| Cc1ccc(CONC(=O)c2ccccc2)cc1 | 18.5 µM (active) |
| COc1cccc(C(=O)Nc2ccc3c(c2)OCO3)c1OC | 2.07 µM (active) |
| Cc1cc(NC(=O)c2ccco2)ccc1-n1cnnn1 | 7.36 µM (active) |
| COc1ccccc1-c1nn2c(-c3ccco3)nnc2s1 | 4.65 µM (active) |
| COc1ccccc1Oc1ncnc2c1cnn2-c1ccccc1 | 5.85 µM (active) |
| O=C(N/N=C/c1ccc(Br)s1)c1ccco1 | 14.7 µM (active) |
| COc1ccc(/C=C2/CCc3ccccc3C2=O)cc1OC | 18.5 µM (active) |
| CCCCOC(=O)Nc1ccc2c(C)cc(=O)oc2c1 | 1.17 µM (active) |
| CSc1nnc(-c2cc3c(s2)-c2ccccc2CC3)o1 | 1.17 µM (active) |
| CCc1nonc1NC(=O)c1oc2cc(C)c(C)cc2c1C | 5.85 µM (active) |
| CC(C)(C)c1ccc(-c2noc(-c3ccno3)n2)cc1 | 1.17 µM (active) |
| Cc1nc2ccc(NC(=O)c3ccc(Br)o3)cc2s1 | 2.93 µM (active) |
| COc1cc2sc(NC(=O)c3ccco3)nc2cc1Cl | 0.585 µM (active) |

| SMILES | Potency |
| --- | --- |
| CCCCNC(=O)c1cccc(NC(=O)c2nsc3ccccc23)c1 | 2.93 µM (active) |
| CC(=O)Nc1ccc(-c2nc3cc(Cl)ccc3o2)cc1 | 0.369 µM (active) |
| CCC(=O)NC(=S)Nc1ccc(-c2nc3ccccc3s2)cc1 | 0.293 µM (active) |
| O=C(CCCn1c(=O)c2cccn2c2ccccc21)Nc1cccc(Cl)c1 | 2.93 µM (active) |
| COc1ccc(C(=O)Nc2nc3ccccc3[nH]2)cc1OC | 1.85 µM (active) |
| Cc1nc2scc(-c3ccccc3)c2c(=O)n1N=C1C=CC(=O)C=C1 | 10.4 µM (active) |
| COc1ccc(-c2nc3c4ccccc4[nH]c(=O)n3n2)cc1 | 3.69 µM (active) |
| CC(C)c1ccc(NC(=O)COc2ccccc2)cc1 | 7.36 µM (active) |
| Cc1cs/c(=N\N=C\c2ccc(O)cc2)n1Cc1ccco1 | 11.7 µM (active) |
| S=C(N/N=C/c1ccc(Cl)cc1)N1CCOCC1 | 9.27 µM (active) |
| Cn1c(C(=O)NCC2CCCO2)cc2oc3ccccc3c21 (centres undefined) | 2.07 µM (active) |
| C/C(=N\Nc1nncc2ccccc12)c1cccc(OC(F)F)c1 | 0.414 µM (active) |
| Cc1ccsc1C(=O)Nc1ccc(OCc2ccccc2)cc1 | 1.65 µM (active) |
| O=C(NNc1nc2cc3c(cc2s1)OCO3)c1ccccc1 | 13.1 µM (active) |
| CCCc1cc(C(=O)Nc2cc(Cl)ccc2O)no1 | 2.07 µM (active) |
| CN(c1cc(=O)n2ccccc2n1)C1CCCCC1 | 13.1 µM (active) |
| Cc1nc(-c2ccccc2)sc1-c1nnc(C2CC2)o1 | 4.65 µM (active) |
| COC(=O)c1ccc(NC(=S)Nc2ccccn2)cc1 | 2.07 µM (active) |
| Cc1nn(C)cc1/C=C/C(=O)c1cccs1 | 13.1 µM (active) |
| COc1ccc(C(=O)Nc2ccc(N3CCCC3)cc2)cc1OC | 4.65 µM (active) |
| COc1ccc(C(=O)NCCOc2ccccc2Cl)c(OC)c1OC | 5.85 µM (active) |
| O=C(Cc1c(Cl)cccc1Cl)OCc1ccccn1 | 18.5 µM (active) |
| NC(=O)NC(=O)C(Nc1ccc(N2CCCCC2)cc1)c1ccccc1 (centres undefined) | 13.1 µM (active) |
